Experimental data as given in PubChem BioAssay AID2284197 (EPA ToxCast).
Calls of active or inactive are those of the source. The calls were made as follows: active = hit-call score of the fitted dose curve at least 0.9, where 1 is the maximum; inactive = score below 0.9.

The compounds below were run against human Thyroid Hormone Receptor Alpha (TRa) Agonism, THRA (gene 7067) (UniProt P10827) (assay: ERF_TW_NR_COA_hTHRA: Eurofins (ERF) Nuclear Receptor (NR) Functional Coactivator Assay for human Thyroid Hormone Receptor Alpha (TRa) Agonism).
Chain of human Thyroid Hormone Receptor Alpha (TRa) Agonism, THRA (gene 7067) (P10827 whole entry, looked up): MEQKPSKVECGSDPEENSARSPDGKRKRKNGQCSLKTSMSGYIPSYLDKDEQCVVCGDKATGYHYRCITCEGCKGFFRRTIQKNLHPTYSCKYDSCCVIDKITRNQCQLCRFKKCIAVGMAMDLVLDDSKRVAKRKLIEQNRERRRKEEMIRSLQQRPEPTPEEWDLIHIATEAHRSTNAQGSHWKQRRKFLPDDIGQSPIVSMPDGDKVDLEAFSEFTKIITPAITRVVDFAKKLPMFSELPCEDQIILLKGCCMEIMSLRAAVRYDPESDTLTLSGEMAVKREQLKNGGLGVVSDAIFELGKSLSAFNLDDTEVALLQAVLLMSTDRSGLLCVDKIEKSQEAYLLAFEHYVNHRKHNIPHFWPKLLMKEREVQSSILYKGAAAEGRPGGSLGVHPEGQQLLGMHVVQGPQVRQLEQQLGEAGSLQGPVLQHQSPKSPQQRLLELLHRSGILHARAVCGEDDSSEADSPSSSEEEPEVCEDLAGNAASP
Experimental: ERF_TW_NR_COA_hTHRA is a biochemical, single-readout assay that uses extracted gene-proteins in a cell-free assay. Measurements were taken 0.5 hour after chemical dosing in a 96-well plate. See TRalpha Human Thyroid Hormone NHR Functional Agonist Coactivator Assay, Panlabs.ERF_TW_NR_COA_hTHRA is an assay component calculated from the ERF_TW_NR_COA_hTHRA assay. It is designed to measure TR-FRET using a type of inducible reporter as detected by fluorescence intensity of 7-hydroxy-coumarin with FRET: TR-FRET technology.Data from the assay component ERF_TW_NR_COA_hTHRA_Agonist was analyzed at the assay endpoint, ERF_TW_NR_COA_hTHRA_Agonist, in the positive analysis fitting direction relative to DMSO as the negative control and baseline of activity. Using a type of agonist, gain-of-signal activity can be used to understand changes in protein-protein interaction as they relate to gene THRA. […]
Test compound and/or vehicle is incubated with the 0.25 nM TR alpha LBD-GST and coactivator peptide for 30 minutes at RT. Determination of the amount of complex formed is read spectrofluorimetrically (excitation: 337 nm, emission: 520/490 nm). Test compound-induced increase of fluorescence by 50 percent or more relative to the 0.1 uM T3 response indicates possible TR alpha receptor agonist activity.
For `O=C(/C=C/c1ccc(O)cc1)CC(=O)/C=C/c1ccc(O)cc1`, the outcome was “inactive”. In the case of `COc1cc(CCC(=O)CC(=O)CCc2ccc(O)c(OC)c2)ccc1O`, the outcome is reported as “inactive”.
